# Data: the supplement of paper PMC3334620
# Whole data set: some 33,000 sequences, median “E-score (-0.5 to 0.5)” near -0.035, cut for the highest 2% near 0.35. The full list was thinned out, with the highest values kept by preference.
# Target: T1, Pdr3 (UniProt P33200)
# T1 sequence: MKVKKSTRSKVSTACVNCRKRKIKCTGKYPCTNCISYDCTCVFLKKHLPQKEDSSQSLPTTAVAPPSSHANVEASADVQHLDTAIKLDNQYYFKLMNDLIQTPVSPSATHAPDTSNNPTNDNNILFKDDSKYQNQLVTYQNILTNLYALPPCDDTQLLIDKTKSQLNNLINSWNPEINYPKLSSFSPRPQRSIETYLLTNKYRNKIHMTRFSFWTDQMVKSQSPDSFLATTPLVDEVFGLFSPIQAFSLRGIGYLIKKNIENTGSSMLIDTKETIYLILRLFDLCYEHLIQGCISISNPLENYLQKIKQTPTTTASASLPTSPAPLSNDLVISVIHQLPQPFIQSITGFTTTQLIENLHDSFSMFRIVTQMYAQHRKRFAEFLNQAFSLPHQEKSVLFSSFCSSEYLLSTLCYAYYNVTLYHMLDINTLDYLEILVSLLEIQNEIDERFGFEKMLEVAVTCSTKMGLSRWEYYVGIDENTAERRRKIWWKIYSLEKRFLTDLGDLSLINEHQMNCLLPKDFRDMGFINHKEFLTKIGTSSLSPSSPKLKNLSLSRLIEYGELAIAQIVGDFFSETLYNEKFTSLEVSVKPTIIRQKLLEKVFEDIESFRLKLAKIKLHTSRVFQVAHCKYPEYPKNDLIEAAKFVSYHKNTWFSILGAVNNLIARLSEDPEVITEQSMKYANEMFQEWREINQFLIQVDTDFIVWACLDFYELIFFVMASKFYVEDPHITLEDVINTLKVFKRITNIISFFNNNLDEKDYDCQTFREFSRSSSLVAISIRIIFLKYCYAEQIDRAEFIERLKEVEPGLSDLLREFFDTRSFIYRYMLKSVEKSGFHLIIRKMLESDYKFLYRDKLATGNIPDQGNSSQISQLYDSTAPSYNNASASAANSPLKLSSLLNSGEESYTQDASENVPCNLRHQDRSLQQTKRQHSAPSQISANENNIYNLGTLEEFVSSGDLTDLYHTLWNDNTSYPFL
# Test: PBM E-score (8-mer binding enrichment) (E-score (-0.5 to 0.5)); higher = stronger / more preferred TF binding
# Settings: protein concentration: 200 nM; construct: GST-full length
# Method in brief: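 Universal all-10-mer Agilent arrays, double-stranded by primer extension on fresh or once-stripped slides, were probed with about 100-200 nM GST-tagged yeast transcription factors made by PURExpress. Fluorescent anti-GST detected bound protein, and masliner normalised the scans. E-scores from the Universal PBM Analysis Suite were given to each ungapped eight-base word pooled with its reverse complement.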
row,Sequence,PBM E-score
1,AACACCCC,0.0302
2,CGGGGAGA,0.28
3,ATTGTGGC,0.0289
4,ACGGACAC,0.321
5,AGCCGGTC,-0.0317
6,AATAGGCG,0.313
7,GATCTACC,0.00285
8,CACGGACA,0.355
9,CACTAAGG,-0.0887
10,TCGGAAGA,0.359
11,GGGGATGA,0.0246
12,CATCTCCG,0.377
13,AGTTCCAG,-0.0101
14,CTATCTAA,0.00128
15,CCCGCGCG,0.382
16,AGCCGGCT,0.315
17,ATCACGGC,0.218
18,TATTCCCA,0.0626
19,AACGGTAG,0.0653
20,CGGAAACG,0.396
21,AAGGATAC,-0.00551
22,GGGACGGA,0.33
23,ACCCACAG,-0.278
24,CAGGAACG,-0.0257

row,Sequence,PBM E-score
1,AGAGGCAC,-0.154
2,ATCCGTTA,0.364
3,CCGGTGTA,0.153
4,GTCCCGTA,0.159
5,AGGCTAAA,-0.297
6,GCCGCCGA,0.292
7,ACCGGAAA,0.405
8,GACGGAAA,0.43
9,ACGGAGAC,0.321
10,TTATGGAA,0.0348
11,CAGGGGGA,-0.286
12,CACTCAAC,-0.0691
13,GCCGTGAC,0.133
14,GACGCGGC,0.0937
15,ATGTTTAC,-0.0373
16,GAGGAAAC,0.053
17,TATTCCGA,0.407
18,GGGCGGGA,0.35
19,CGCGAAAC,-0.00744
20,CGAACTCC,0.132
21,AGGAAGAG,-0.0084
22,TTACGAAA,-0.0461
23,CCTACTCG,0.101
24,CGCCCTCC,0.0638

row,Sequence,PBM E-score
1,TCAACGAA,0.0322
2,ACCTCAAG,-0.0979
3,ATCCCGAT,0.302
4,CAATAAGA,-0.172
5,AATCCGTG,0.237
6,AACGGAGT,0.373
7,AGGAACCC,0.00054
8,AGTGGCGC,0.153
9,CAAGGGCA,-0.0651
10,ACGGGGCG,0.183
11,GAAAAGGA,0.0166
12,ACCGGCAC,0.192
13,GCGGCGGA,0.404
14,CCGGCAGA,0.229
15,CGGCGAGA,0.0811
16,AATCCGCT,0.16
17,GGGAAGTA,0.097
18,GGTAAAGA,-0.0497
19,AACAACAC,0.0662
20,AGTTCCAC,-0.00065
21,GATCGGTA,0.146
22,TACGGGCA,0.00013
23,GAGGTGTA,-0.13
24,GGGAAAAA,0.176

row,Sequence,PBM E-score
1,AGGGACAG,-0.3
2,CGGAAGGC,0.369
3,CGACCGGA,0.358
4,TAGGAAGA,-0.204
5,CTGAAGCA,-0.199
6,AGGAATAG,-0.072
7,AATTCCGC,0.397
8,ATGCGGAC,0.134
9,CTGTTCTC,-0.0802
10,CCCTCGGA,0.373
11,CCCCCTAG,-0.342
12,AGGGCGGA,0.285
13,CTTCCGCA,0.307
14,CGGGATGC,0.311
15,CGGATATC,0.391
16,TGAGTCCA,-0.18
17,TCGCGAAA,0.131
18,TTCCGCAA,0.404
19,AAGGAACA,-0.129
20,AGTGACTA,-0.132
21,GCCCGGAA,0.459
22,AGCCCGGG,0.383
